Sampled rows, rich in hits. Any-hit rate of the full collection: about 2.1%.
eIF4H FP inh – inhibitors of RNA binding by human eIF4H | eIF4H fluorescence polarization binding assay | actives 0.94% (n = 290,000) | AID 2012 | Q15056 | inhibition, % at 35 µM;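 also: calls also rest on retests at 20 µM and on dose response follow-up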
NRP1-CendR mod – alters CendR peptide binding to human NRP-1; actives 0.85% (n = 360,000); FAM-RPARPAR peptide binding to NRP-1, fluorescence polarization; O14786; AID 602438; inhibition, % at 25 µM;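 active = inhibition or corrected inhibition above about 18%, plus a signal ratio from 0.5 to 1.5, limit read from the data, passing the limit was not always enough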
Target sequence (O14786 whole entry, looked up): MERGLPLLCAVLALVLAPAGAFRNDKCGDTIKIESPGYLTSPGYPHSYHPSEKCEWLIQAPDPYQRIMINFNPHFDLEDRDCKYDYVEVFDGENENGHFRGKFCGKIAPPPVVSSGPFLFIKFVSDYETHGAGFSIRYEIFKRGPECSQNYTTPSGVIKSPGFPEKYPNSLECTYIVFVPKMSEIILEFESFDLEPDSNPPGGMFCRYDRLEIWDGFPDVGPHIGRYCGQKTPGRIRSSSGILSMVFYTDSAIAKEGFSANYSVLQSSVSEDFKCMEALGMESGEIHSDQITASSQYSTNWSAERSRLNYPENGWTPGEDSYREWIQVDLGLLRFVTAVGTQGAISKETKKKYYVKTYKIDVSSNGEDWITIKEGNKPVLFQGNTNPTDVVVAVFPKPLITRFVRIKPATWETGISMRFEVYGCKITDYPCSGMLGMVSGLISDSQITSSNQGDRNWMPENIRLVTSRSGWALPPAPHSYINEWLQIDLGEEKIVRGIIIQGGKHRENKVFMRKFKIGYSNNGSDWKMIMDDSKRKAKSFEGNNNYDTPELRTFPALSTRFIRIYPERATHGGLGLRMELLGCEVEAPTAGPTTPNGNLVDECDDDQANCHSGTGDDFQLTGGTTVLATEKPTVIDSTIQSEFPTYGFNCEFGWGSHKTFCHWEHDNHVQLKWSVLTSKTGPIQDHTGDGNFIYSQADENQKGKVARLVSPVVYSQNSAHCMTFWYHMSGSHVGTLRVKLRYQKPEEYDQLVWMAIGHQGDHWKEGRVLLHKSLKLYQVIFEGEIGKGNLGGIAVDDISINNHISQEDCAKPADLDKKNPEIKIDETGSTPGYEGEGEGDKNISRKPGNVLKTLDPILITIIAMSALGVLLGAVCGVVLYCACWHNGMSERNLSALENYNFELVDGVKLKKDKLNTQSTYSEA
MLLE-PAM2 inh – inhibitors of microRNA-mediated deadenylation, human PABP1 MLLE binding; inhibition, % at 20 µM; GST-MLLE / FITC-PAM2 fluorescence polarization; actives 0.36% (n = 360,000); in the data active = inhibition above about 35%, passing the limit was not always enough;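 also: plate controls were DMSO wells with GST-MLLE for no effect and wells lacking GST-MLLE protein for full effect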
PABP FP inh – PABP-poly(A) binding inhibition; P11940; PABP-poly(A) RNA binding, fluorescence polarization; inhibition, % at 35 µM; actives 1% (n = 290,000);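 also: calls also rest on retests at 20 µM and on dose response follow-up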
* marks the source's active call; other numbers are inactive results; ? = inconclusive; . = no result given; + = active, no number; ! = a repeat was not active. Unless noted, no rule for the calls is given here.

SMILES	eIF4H FP inh	NRP1-CendR mod	MLLE-PAM2 inh	PABP FP inh
O=S(=O)(NC(=S)NC1CCCCC1)c1ccccc1	-1	7	37*	-9
CN(C)CCN(C(=O)c1ccc2c(c1)OCCO2)c1nc2cc3c(cc2s1)OCO3	2	25*	-21	-2
NNc1ncnc2c1cnn2-c1ccccc1	-13	28*	-15	4
CC1CCCCC12NC(=O)N(CC(=O)Nc1sc3c(c1C(N)=O)CCC3)C2=O (stereo not drawn)	78*	-59	-7	74*
C/C=C(\C)C(=O)Nc1cccc(C2=NOC3(C2)C[C@@H](C(N)=O)N(C(=O)c2ccccc2C(=O)c2ccccc2)C3)c1 (stereo partly drawn)	11	2	-23	14
O=[N+]([O-])c1ccccc1S(=O)(=O)Nc1ccc(-c2ccc3nncn3n2)cc1	.	0	12	.
CC(C)c1nc(SCC(=O)NC2CCCC2)c2c(=O)n(C)c(=O)n(C)c2n1	-5	-7	-7	-2
CCOC(=O)N1CCN(C(=O)Nc2ccc3nc(C)c(C)nc3c2)CC1	2	44*	0	-8
c1ccc2c(c1)CCCN2Cc1nnnn1CC1CCCO1 (stereo not drawn)	?	24*	106	?
CN(C(=O)c1ccc(NC(=O)C2CCCN(C(=O)OC(C)(C)C)C2)cc1)C1CC1 (stereo not drawn)	.	-6	2	.
CCN(CC)S(=O)(=O)c1ccc(OC)c(NC(=O)CSCc2c(C)noc2C)c1	.	15	5	.
Cc1ccc(/C=C2\Oc3cc(OCC(=O)NN)ccc3C2=O)o1	73*	-23	-28	4
CC(=O)Nc1ccc(S(=O)(=O)N(Cc2ccco2)Cc2cc3ccccc3[nH]c2=O)cc1	-3	-6	-10	12
CC(C)(C)c1ccc(SCCc2cccnc2)cc1	2	31*	15	3
Cc1cccc(NC(=O)c2cc(S(=O)(=O)c3ccccc3)ccc2Cl)c1	-10	34*	0	4
O=C(COC(=O)c1cncc(Br)c1)NCc1ccc(F)cc1	10	4	-4	?
Cc1ccc(/C=N/Nc2nc3ccccc3[nH]2)s1	16	29*	-94	12
Cc1ccccc1-c1noc(-c2ccccc2C(=O)N2CCCC2)n1	-2	20*	6	-8
O=[N+]([O-])c1cc2oc3c(c2c(C=NCc2ccncc2)c1O)CCCC3	102	16	14	+
Cc1cc(=O)cc(C)n1-c1ccc(F)cc1F	77	4	2	18*
Cc1ccc2c(c1)S(=O)(=O)c1ccc3ccccc3c1N2	.	-6	11	.
CN(C)CC/C=C1/c2ccccc2Sc2ccc(Cl)cc21	-1	27*!	10	0
c1coc(C2Nc3cccc4cccc(c34)N2)c1	110*	.	.	102*
COc1ccc([C@H]2C[C@@H](O)[C@H](n3cc(COC(=O)c4ccccc4)nn3)CN2CC2CCCCC2)cc1	.	-8	-7	.
CC(C)[C@H](COC=O)NC(=O)[C@H]1O[C@@H](n2ccc(N)nc2=O)[C@H](O)[C@@H]1O	.	-10	1	.
SMILES	eIF4H FP inh	NRP1-CendR mod	MLLE-PAM2 inh	PABP FP inh
Cc1cccc(N(CC(=O)NCc2ccc(F)cc2)C(=O)c2csnn2)c1C	0	20*	7	3
CCCCCCCN1C(Nc2ccccc2)=NC[C@@H]1Cc1ccccc1	-18	26*	-41	4
Cc1ccccc1NC(=O)c1cc(S(=O)(=O)c2ccccc2)ccc1Cl	-2	4	7	-2
CC1CCCN(C(=O)CN2C(=O)CSc3ccc(S(=O)(=O)N4CCOCC4)cc32)C1 (stereo not drawn)	.	4	16	.
O=C(c1ccc(F)cc1)C(CN1CCOCC1)c1ccccc1 (stereo not drawn)	3	27*	-8	21
CCN1CCc2c(C#N)c(N3CCOCC3)nc(NCCO)c2C1	41	16	79*	48
CCN(CC(=O)Nc1ccccc1C(F)(F)F)C(=O)CCSc1ccc(F)cc1	.	-6	11	.
Clc1ccccc1C1Nc2cccc3cccc(c23)N1	?	17	6	?
O=C(NC(=S)N1CCCCC1)c1csc([N+](=O)[O-])c1	2	-12	14	-11
O=C(COC(=O)Cc1ccc(F)cc1)NCc1ccco1	93*	-2	-12	+
CC(C)c1ccc(/C=C/C(=O)NC(=S)Nc2ccc(CN3CCOCC3)cc2)cc1	-2	-8	22	6
Cc1sc2ncnc(N/N=C/c3cccc(O)c3)c2c1C	-2	6	1	3
C=CCN1C=C2C(=O)C(C)(OC(=O)c3ccc(OC)cc3)C(=O)C(c3ccco3)=C2C=C1CCCC (stereo not drawn)	?	0	22	?
CC(S(=O)(=O)c1ccccc1)S(=O)(=O)c1ccccc1	.	-12	1	.

Bioassay records from PubChem BioAssay.
